Inconclusive results are not listed. Where a call stands in place of a potency, no number is given. Activity calls are given as the source filed them. Calls come from the whole dose curve; as a rule, active = well fitted activation curve with a large enough effect; inconclusive = small, poorly fitted or top-dose-only effect; inactive = flat fitted curve, though single readings scatter.

This test can be described thus: Primary redox qHTS assay for identification of artifact compounds. (AID 1845223). As to conditions: Amplex Red/HRP redox cycling with DTT, fluorescence; series mostly up to 53.8 µM. A digest of the protocol: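 Amplex Red (25 uM) and HRP (250 mU/mL) in HBSS, with compounds for 15 min, then 250 uM DTT for 30 min, room temperature, dark. Fluorescence 525/598 nm read; normalized to DMSO and 10 uM DA3003; Hill fit.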
(In general: In qHTS, concentration-response curves come from the screen itself.)
Turning to `O=C(C(Cc1cccc(C(F)(F)F)c1)NS(=O)(=O)c1cc(F)c2c(c1)CCNC2)N1CCCC1` (stereo unspecified), the Potency entry is “inactive”.

For the compound `COC(=O)c1cc2c(C(F)(F)F)cc(-c3ccccc3)cc2n1O`, the Potency entry was “inactive”.

On to `CN(C)C(=O)Nc1cc(-c2ccccc2)ccc1N(C)C`, for which the Potency entry is “inactive”.

In the case of `CCC(C)(OC(C)=O)C(=O)O[C@H]1[C@H](OC(C)=O)[C@]2(CO)[C@H](O)[C@H](O)[C@]3(C)C(=CCC4[C@@]5(C)CC[C@H](O[C@@H]6O[C@H](C(=O)O)[C@@H](O)[C@H](O[C@@H]7OC[C@H](O)[C@H](O[C@@H]8OC[C@H](O)[C@H](O)[C@H]8O)[C@H]7O)[C@H]6O[C@@H]6O[C@H](CO)[C@@H](O)[C@H](O)[C@H]6O)C(C)(C)C5CC[C@]43C)[C@@H]2CC1(C)C` (stereo partly specified), the redox activity (% of DA3003) was 22% [at 11.5 µM] (inactive).

Regarding `CC(C)n1cnc2c(-c3cnc(N)nc3)nc(N3CCOCC3)nc21`, the Potency entry is “inactive”.

`CC(C)=CCc1cc2c(cc1O)OC[C@H]1c3ccc(O)cc3O[C@@H]21`: the Potency result is “inactive”.

Take `C=C1CC[C@@H]2[C@](C)(CO)[C@H](O)CC[C@@]2(C)[C@@H]1C/C=C1/C(=O)OCC1OC(=O)/C(=C/CO)C(O)C[C@@H]1C(=C)CC[C@@H]2[C@](C)(CO)[C@H](O)CC[C@]21C` (stereo partly specified): the Potency entry is “inactive”.

As for `Cc1noc(C)c1-c1cc(O)cc(C(O)c2ccccc2)c1` (stereo unspecified), the Potency result was “inactive”.

As to `CCC(C)c1ccc(NC(=O)Cn2cnc3c2c(=O)n(C)c(=O)n3C)cc1` (stereo unspecified), the Potency entry is “inactive”.

Regarding `Cc1cc(F)ccc1[C@H]1C[C@@H](N2CCN3C(=O)CC[C@H]3C2)CCN1C(=O)N(C)[C@H](C)c1cc(C(F)(F)F)cc(C(F)(F)F)c1`, the Potency entry is “inactive”.

Consider `CCOc1ccc(-n2c(C(C)N(Cc3cccnc3)C(=O)Cc3ccc(F)c(C(F)(F)F)c3)nc3ncccc3c2=O)cc1` (stereo unspecified), for which the Potency result is “inactive”.

For the origin of these results see PubChem BioAssay (NCATS).
